Rce1 inh: yeast Ras-converting enzyme inhibition; yeast membranes, quenched prenylated peptide cleavage fluorescence; calls only; Q03530; 0.27% of 290,000 active;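 active means fall in fluorescence gain of 50% or more versus controls, with final raw signal at or below 3038400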
M18AAP inhibitor: blocks P. falciparum M18 aspartyl aminopeptidase. 1.2% of 290,000 active. recombinant PfM18AAP, H-Glu-NHMec fluorogenic cleavage. inhibition, % at 7.35 µM;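 active means inhibition above the campaign mean inhibition over all tested compounds plus 3 SD, cut at about 28% in these data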
FID counter: fluorescent intercalator displacement, NS3 helicase counter-screen; DNA fluorescent intercalator displacement, fluorescence; inhibition, % at 7.9 µM; 0.17% of 290,000 active; AID 1845; in the data active means inhibition above about 37%;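 further: higher means more ethidium bromide displaced from hairpin DNA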
Kir21 block: blocks the mouse Kir2.1 inward-rectifier potassium channel; B-score at 10 µM; P35561; 0.85% of 310,000 active; HEK293-Kir2.1, FluxOR thallium flux fluorescence; stronger effect = lower value;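 active means fluorescence ratio B-score at or below minus 3 SD of library scores, with starting-brightness B-score within 2 SD, cut at about -4.2 in these data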;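 further: channel flux triggered by added potassium and thallium sulfate stimulus; B-score of peak minus minimum fluorescence over baseline after thallium stimulus; more negative B-score means stronger Kir2.1 block with less thallium influx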
hERG ctr: counter-screen for Kir2.1 inhibitors: effect on human hERG; shares compounds with Kir21 block; hERG-expressing cells, thallium flux; inhibition, % at 10 µM; 20% of 320 active; AID 2236;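 further: host cells are CHO cells stably expressing hERG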
Target sequence (Q12809 whole entry, looked up): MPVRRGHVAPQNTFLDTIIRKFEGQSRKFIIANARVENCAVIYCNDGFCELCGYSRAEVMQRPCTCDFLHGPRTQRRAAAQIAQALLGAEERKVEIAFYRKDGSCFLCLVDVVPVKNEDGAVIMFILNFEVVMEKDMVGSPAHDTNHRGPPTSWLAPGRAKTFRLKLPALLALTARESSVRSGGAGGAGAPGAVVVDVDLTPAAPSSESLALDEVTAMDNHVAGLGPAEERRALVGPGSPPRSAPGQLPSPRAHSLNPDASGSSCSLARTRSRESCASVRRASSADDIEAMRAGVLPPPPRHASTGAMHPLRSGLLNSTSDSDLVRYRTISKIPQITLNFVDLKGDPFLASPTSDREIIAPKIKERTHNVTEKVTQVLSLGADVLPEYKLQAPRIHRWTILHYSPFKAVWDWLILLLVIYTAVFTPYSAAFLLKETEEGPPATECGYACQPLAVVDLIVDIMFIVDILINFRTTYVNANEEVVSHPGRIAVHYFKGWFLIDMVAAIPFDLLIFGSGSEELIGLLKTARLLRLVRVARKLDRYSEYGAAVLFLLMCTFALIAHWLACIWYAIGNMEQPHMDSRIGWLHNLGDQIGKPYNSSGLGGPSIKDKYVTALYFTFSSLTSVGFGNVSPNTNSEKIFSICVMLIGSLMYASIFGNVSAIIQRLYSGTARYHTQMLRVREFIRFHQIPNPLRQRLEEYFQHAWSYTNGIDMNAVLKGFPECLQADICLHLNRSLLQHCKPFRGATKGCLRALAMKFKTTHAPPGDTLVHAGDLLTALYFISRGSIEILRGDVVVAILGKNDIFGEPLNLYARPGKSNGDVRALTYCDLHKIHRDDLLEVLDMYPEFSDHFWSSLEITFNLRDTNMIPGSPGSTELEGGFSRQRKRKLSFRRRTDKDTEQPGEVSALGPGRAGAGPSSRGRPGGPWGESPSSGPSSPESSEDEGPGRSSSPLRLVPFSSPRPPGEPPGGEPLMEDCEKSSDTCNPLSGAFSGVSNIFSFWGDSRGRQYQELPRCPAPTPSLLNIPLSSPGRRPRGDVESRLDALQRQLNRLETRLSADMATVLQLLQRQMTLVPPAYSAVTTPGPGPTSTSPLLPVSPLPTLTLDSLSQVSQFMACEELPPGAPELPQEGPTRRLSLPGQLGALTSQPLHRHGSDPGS
KCNK9 inh: selectivity of Kir2.1 inhibitors: effect on human KCNK9; inhibition, % at 10 µM; shares compounds with Kir21 block; 5% of 320 active; KCNK9-expressing cells, ion flux inhibition
Kir21 ephys inh: blocks mouse Kir2.1 current in automated electrophysiology | 71% of 320 active | shares compounds with Kir21 block | Kir2.1 cells, automated patch-clamp current inhibition | inhibition, % at 25 µM
Large screens that a line does not name were inactive (follow-up assays come after a bar, where shown). The list is not random: actives were taken first. Their share in the collection is about 2.3%. Unless noted, how the calls were made is not given here.

CCN1/C(=C/C=C/c2sc3ccccc3[n+]2CC)Sc2ccccc21	none (no result: M18AAP inhibitor, FID counter)
Cc1cccn2c(=O)c3cc(S(=O)(=O)c4ccc(Br)cc4)c(=N)n(C4CCCC4)c3nc12	none | hERG ctr inactive | KCNK9 inh inactive | Kir21 ephys inh inactive
COc1ccc(N2C3=C(CC4=C2CCCC4=O)C(=O)CCC3)cc1	none
COc1ccc(S(=O)(=O)N2CCc3ccccc32)cc1OC	Kir21 block -6.2 (no result: Rce1 inh) | hERG ctr inactive | KCNK9 inh inactive | Kir21 ephys inh 24%
O=C(OCc1cccc(F)c1)c1ccc2c(=O)n3c(nc2c1)CCC3	none
CCc1ccc(CNC(=O)C2CCCN(S(=O)(=O)N(CC)c3ccccc3)C2)cc1 (configuration not stated)	none
CCn1c(COc2ccccc2)nnc1SCC(=O)NC1CCCCC1	none
COc1ccccc1-n1cnnc1SCc1csc(-c2ccccc2)n1	none (no result: Rce1 inh, Kir21 block)
C/C=C(\C)C(=O)NCCN1C2=NC[C@H](Cc3ccccc3)N2C[C@@H]1Cc1ccc(OC)cc1	none (no result: M18AAP inhibitor, FID counter)
COc1ccc(NC2CCCN(C(=O)CCOc3ccccc3)C2)cc1 (configuration not stated)	none
COc1ccc(CN2CCC(C(=O)c3ccc(F)cc3)CC2)cc1	Kir21 block -8 | hERG ctr 58% | KCNK9 inh inactive | Kir21 ephys inh 63%
Cc1ccccc1OCCSc1nnc(C)n1-c1ccccc1	Kir21 block -6.66 | hERG ctr inactive | KCNK9 inh inactive | Kir21 ephys inh 53.8%
CCCS(=O)(=O)N1CCc2ccc(NC(=O)C3CCCO3)cc2C1 (configuration not stated)	none
Cc1ccc(/C(=N/Nc2nc3ccccc3s2)C2=C(O)c3ccccc3C2=O)cc1	none | hERG ctr inactive | KCNK9 inh inactive | Kir21 ephys inh inactive
Cc1ccn(CCC(=O)Nc2ccc3c(c2)OCO3)n1	none
Cc1cc(S(=O)(=O)NCC(c2ccc3c(c2)OCO3)N2CCOCC2)ccc1F (configuration not stated)	none (no result: M18AAP inhibitor, FID counter)
Cc1ccc(C(=O)N/C(=C\c2ccc(-c3ccc(Br)cc3)o2)C(=O)NCCCN(C)C)cc1	Kir21 block -10 | hERG ctr 77% | KCNK9 inh inactive | Kir21 ephys inh inactive
Clc1ccc(OCCOCCNCc2ccccc2)cc1Cl	Kir21 block -8.7 | hERG ctr 51% | KCNK9 inh inactive | Kir21 ephys inh 42%
O=C(CNC1CCCCCC1)Nc1ccc(N2CCCC2)cc1	none
CCOc1ccc(S(=O)(=O)NCCc2cn3ccccc3n2)cc1	none
CC(NCCC(Cc1ccccc1)c1ccco1)c1ccccc1 (configuration not stated)	Kir21 block -14 | hERG ctr inactive | KCNK9 inh inactive | Kir21 ephys inh inactive
COc1ccc(CNCC(O)(c2ccccc2)c2ccccc2)cc1	Kir21 block -6.2 | hERG ctr 46% | KCNK9 inh inactive | Kir21 ephys inh inactive
Cc1ccc2nc(CCCc3nc4ccc(C)cc4[nH]3)[nH]c2c1	Kir21 block -8.6 | hERG ctr inactive | KCNK9 inh inactive | Kir21 ephys inh inactive
COc1ccc(OC)c(CCNC(=O)c2ccccc2NC(=O)C2=C(C)OCCS2)c1	none
COc1ccc(CCNC2CCc3ccccc3C2)cc1 (configuration not stated)	Kir21 block -8.58 | hERG ctr inactive | KCNK9 inh inactive | Kir21 ephys inh 36.7%
CCOc1cc(S(=O)(=O)NCc2ccc3c(c2)OCO3)c(C)cc1C	Kir21 block -6.58 | hERG ctr inactive | KCNK9 inh inactive | Kir21 ephys inh 10.5%
Nc1nc(C2CC2)c(Sc2sc(N)nc2C2CC2)s1	Kir21 block -8.2 | hERG ctr inactive | KCNK9 inh inactive | Kir21 ephys inh 6.1%
Cc1ccc(S(=O)(=O)CCCS(=O)(=O)c2ccc(C)cc2)cc1	Kir21 block -5.7 | hERG ctr inactive | KCNK9 inh inactive | Kir21 ephys inh 17%
COc1ccc(C[C@H]2CN3C(=NC[C@H]3Cc3ccccc3)N2CCNC(=O)CCC2CCCCC2)cc1	Kir21 block -6.1
CC(C)CN(C(=O)c1cccc(Cl)c1)c1c(N)n(CC(C)C)c(=O)[nH]c1=O	none (no result: Rce1 inh)
COc1ccc(C[C@H]2CN3C(=NC[C@@H]3Cc3ccccc3)N2C[C@H](C)NC(=O)CCC2CCCCC2)cc1	Kir21 block -7.3 (no result: M18AAP inhibitor, FID counter)
OC(CNCc1ccccc1)COc1ccccc1 (configuration not stated)	none (no result: M18AAP inhibitor, FID counter)
CC(C)Oc1ccccc1NC(=O)CSc1nc2ccccc2c(=O)n1C	Kir21 block -8.9 | hERG ctr inactive | KCNK9 inh inactive | Kir21 ephys inh 9.9%
Cc1ccc(-n2ncc(C(=O)Nc3cc(Cl)cc(Cl)c3)c2C2CCNCC2)cc1C	FID counter 42.7, Kir21 block -7.3
C1CCN(CCCNC2C3CC4CC(C3)CC2C4)C1 (configuration not stated)	Kir21 block -10.6
CCCN1CCc2c(sc(NC(=O)c3ccc(S(=O)(=O)N(C)c4ccccc4)cc3)c2C(=O)NC)C1	FID counter 44.4
Cc1ccnc(SCc2cn3c(C)cc(C)nc3n2)n1	Rce1 inh active
CC(=O)N1CC(C)Sc2ccc(S(=O)(=O)NCc3ccccc3Cl)cc21 (configuration not stated)	Kir21 block -6.1 | hERG ctr inactive | KCNK9 inh inactive | Kir21 ephys inh inactive
Nc1nc(C2CCCN2S(=O)(=O)c2ccc(Cl)cc2)cs1 (configuration not stated)	Kir21 block -6.57 | hERG ctr inactive | KCNK9 inh inactive | Kir21 ephys inh 13.9%
COc1ccc(CCNC(=O)Cn2c(=O)n(-c3ccc(F)cc3)c(=O)c3sccc32)cc1OC	none
CC(OC(=O)c1cccc(-n2cnnn2)c1)C(=O)Nc1cccc(Cl)c1 (configuration not stated)	none (no result: M18AAP inhibitor, FID counter) | hERG ctr inactive | KCNK9 inh inactive | Kir21 ephys inh inactive
C(CNC1C2CC3CC(C2)CC1C3)CN1CCOCC1 (configuration not stated)	none
O=C(CSc1nc2ccsc2c(=O)n1CC1CCC(C(=O)O)CC1)NCCc1ccc(Cl)cc1 (configuration not stated)	none
CN(C(=O)COC(=O)CSc1ccc(C(N)=O)cc1[N+](=O)[O-])C1CCCCC1	none (no result: M18AAP inhibitor, FID counter)
CCc1ccc(Nc2n[n+](-c3ccccc3)c(/C=C/c3ccccc3)s2)cc1	Rce1 inh active, Kir21 block -7.7 | hERG ctr 68% | KCNK9 inh inactive | Kir21 ephys inh inactive
COc1ccc(S(=O)(=O)N2CCC(C(=O)NCCC(=O)NCc3ccccc3OC)CC2)cc1	none
COc1ccccc1OCC(=O)n1cc(C(=O)c2cc(Cl)cc(Cl)c2O)cn1	M18AAP inhibitor 33
O=C(NC1CCCC1)c1cc(-c2cccc(Cl)c2)on1	none
C=CCc1cc(Cl)ccc1OCCOCCNC(C)CC (configuration not stated)	Kir21 block -7.04 | hERG ctr inactive | KCNK9 inh inactive | Kir21 ephys inh 42.2%
CCC(=O)N(CCC(Cc1ccccc1)c1ccc2c(c1)OCO2)Cc1ccccc1F (configuration not stated)	none
COc1ccc(/C=C/C(=O)Nc2ccccc2Cl)cc1S(=O)(=O)N1CCOCC1	Rce1 inh inconclusive
O=C(CN1C(=O)NC2(CCCC2)C1=O)Nc1nc(-c2ccccc2)cs1	none (no result: Rce1 inh, M18AAP inhibitor, FID counter)

High-throughput results from PubChem.
